Bioassay records deposited in PubChem by several laboratories.
CYP2C9 inhib = blockers of cytochrome P450 2C9 activity – biochemical, luminescence, ADME assay, primary screen. P11712. CYP2C9 Supersomes, luciferin-H conversion. inhibition, % at 5 µM. hit rate 20% among 96,000;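 active = blocking of liver enzyme CYP2C9 beyond about 50% at 5 µM, limit read from the data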
Target sequence (P11712 whole entry, looked up): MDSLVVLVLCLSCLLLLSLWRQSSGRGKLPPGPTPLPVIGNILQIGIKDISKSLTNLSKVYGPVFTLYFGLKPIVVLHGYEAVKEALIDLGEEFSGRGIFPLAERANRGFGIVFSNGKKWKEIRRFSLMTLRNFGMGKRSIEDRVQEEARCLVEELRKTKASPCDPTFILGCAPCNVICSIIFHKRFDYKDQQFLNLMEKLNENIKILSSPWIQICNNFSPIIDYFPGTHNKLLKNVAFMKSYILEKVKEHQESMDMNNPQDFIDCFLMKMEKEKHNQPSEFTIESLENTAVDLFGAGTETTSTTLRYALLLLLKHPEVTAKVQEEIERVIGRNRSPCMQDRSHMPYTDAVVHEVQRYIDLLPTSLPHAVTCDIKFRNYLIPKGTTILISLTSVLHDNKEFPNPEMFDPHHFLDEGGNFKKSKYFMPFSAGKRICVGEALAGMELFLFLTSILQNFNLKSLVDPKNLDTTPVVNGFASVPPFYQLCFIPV
CYP2C9 act = human CYP2C9 activators, primary screen, biochemical, luminescence. activation factor at 5 µM. recombinant CYP2C9, luciferin-H conversion; stronger effect = higher value; factor 1 = untreated enzyme, 0 = blocked. Cytochrome P450 2C9 (Homo sapiens), P11712. hit rate 1.4% among 96,000. AID 1024, 2008;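 active = activation factor of 2 or more for CYP2C9 at a 5 µM dose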;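 also: 0 = sulfaphenazole-blocked wells and 1 = vehicle-only wells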
Measles CPE = compounds protecting cells from measles virus cytopathic effect, primary screen, measles RdRp inhibitor project, single point, MLSMR library, absorbance; protection (pct of control), % at 4 µM; Measles virus-infected cells, CPE protection; AID 841, 2007; hit rate 1.5% among 140,000; in the data active = protection mostly above about 24%, no sharp cut-off; inactive = mostly below about 26%
CYP2C19 inhib = blockers of cytochrome P450 2C19 activity – biochemical, luminescence, ADME assay, primary screen | hit rate 21% among 96,000 | CYP2C19 Supersomes, luciferin-H EGE luminescence, 30 min | inhibition, % at 5 µM | P33261;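 active = CYP2C19 inhibition above a set limit at 5 µM in the primary screen, cut at about 50% in these data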;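 also: plate controls were negative control wells for no effect and 2.5 mM tranylcypromine positive control for full effect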
CYP2C19 activ = human CYP2C19 activators, primary screen, biochemical, luminescence | activation factor at 5 µM | 96,000 tested, under 10 active | recombinant CYP2C19, luciferin-H EGE luminescence; stronger effect = higher value; 0 = fully inhibited enzyme, 1 = untreated enzyme | AID 1025, 2008;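 active = activation factor of at least 2 at 5 µM in the primary screen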;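 also: 0 = wells with 2.5 mM tranylcypromine and 1 = vehicle-only wells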
Active calls of the source: *; · = not tested or not shown. Most compounds without a hit are left out; they make up all but 22% or so of the library.

SMILES	CYP2C9 inhib	CYP2C9 act	Measles CPE	CYP2C19 inhib	CYP2C19 activ
Cc1ccccc1NC(=O)Cn1c(=O)n(C)c2ccccc21	-11	1.1	10	23	0.8
COC(=O)c1cc2oc3ccccc3c2n1CC(=O)Nc1ccccc1OC	14	0.9	10	14	0.9
CC(C)N(Cc1nc(-c2ccccc2)no1)C(=O)C(C)(C)C	44	0.6	8	52*	0.5
O=C(Nc1ccc(N2CCOCC2)cc1)c1cc2ccccc2o1	15	0.9	7	15	0.9
CCCc1[nH]nc2c1C(c1ccc(OCCN3CCOCC3)c(OCC)c1)C(C#N)=C(N)O2 (centres undefined)	27	0.7	2	-4	1
CCOC(=O)c1ccc(NC(=O)CSc2nnc(C3CC3)n2CC)cc1	·	·	8	·	·
Cc1ccnc(SCC(=O)N2CCN(c3ccccc3)CC2)n1	·	·	6	·	·
CCn1cc(SCC(=O)N2CCc3ccccc32)c2ccccc21	60*	0.4	2	61*	0.4
N/C(Cc1cccs1)=N\OC(=O)COc1ccccc1	7	0.9	16	21	0.8
CCC(=O)Nc1ccc2nc(C)n(CC(=O)Nc3ccccc3)c(=O)c2c1	58*	0.4	2	28	0.7
O=C(Nc1cccc2ccccc12)c1ccc(OC(=S)N2CCOCC2)cc1	-7	1.1	109*	-12	1.1
COCCCn1c(SCC(=O)N2CCCC(C)C2)nnc1-c1ccco1 (centres undefined)	20	0.8	7	25	0.7
CCOC(=O)c1c(NC(=O)CSc2ncnc3ccccc23)sc(C(C)=O)c1C	·	·	4	·	·
Cc1[nH]c2ccccc2c1C1(O)C(=O)N(Cc2ccc3c(c2)OCO3)c2ccccc21 (centres undefined)	73*	0.3	8	83*	0.2
CCc1nnc(N/N=C/c2cccs2)n1N	·	·	28	·	·
COc1ccc(-c2ccc(SCC(=O)NCc3ccco3)nn2)cc1	18	0.8	11	12	0.9
O=c1c2c3c(sc2n(CCN2CCCCC2)c(=O)n1Cc1ccco1)CCCCC3	61*	0.4	3	45	0.5
CCCn1c(SCC(=O)c2ccc(OC)c(OC)c2)nc2c1c(=O)n(C)c(=O)n2C	·	·	3	·	·
COc1cc(C(=O)N2CCC(c3nc(-c4cccnc4)no3)CC2)cc(OC)c1OC	-7	1.1	15	-12	1.1
CCOC(=O)C(O)(C1C(=O)CC(C)(C)CC1=O)C(F)(F)F (centres undefined)	93*	0.1	12	0	1
Cn1c(Cn2nnc3ccccc32)nnc1SCC(=O)N1c2ccccc2Sc2ccccc21	52*	0.5	4	33	0.7
O=C(N/N=C/c1ccc(OC(=O)c2ccccc2)cc1)c1ccc(CN2CCOCC2)cc1	59*	0.4	8	15	0.9
Clc1ccccc1N1CCN(c2ncnc3nc[nH]c23)CC1	0	1	11	21	0.8
CCc1nnc(N2C(=O)c3ccc(Oc4ccc([N+](=O)[O-])cc4)cc3C2=O)s1	·	·	13	·	·
O=C(Cc1ccccc1)Nc1cccc(N2C(=O)C=CC2=O)c1	·	·	4	·	·
SMILES	CYP2C9 inhib	CYP2C9 act	Measles CPE	CYP2C19 inhib	CYP2C19 activ
CN(C)/C=C(\C(=O)c1ccc(Cl)cc1)c1nnnn1-c1ccc(Cl)cc1	·	·	12	·	·
Cc1cc2cc(CCNC(=O)C3c4ccccc4Oc4ccccc43)c(=O)[nH]c2cc1C	·	·	9	·	·
O=C(c1ccc(O)cc1)c1ccc(C(=O)c2ccc(O)cc2)cc1	69*	0.3	6	-5	1.1
C=CCn1c(SCC(=O)NCc2ccco2)nc2sc3c(c2c1=O)CCC3	27	0.7	18	-2	1
CC1(C)C2CC=C(/C=N/NC(=O)c3ccc(O)cc3)C1C2 (centres undefined)	·	·	8	·	·
Cc1ccc(C2NC(c3ccc(C)cc3)C(C)C(=NO)C2C)cc1 (centres undefined)	51*	0.5	2	93*	0.1
Cc1cc(C)c(S(=O)(=O)N2CCCCC2)c(C)c1N(C)S(=O)(=O)c1ccccc1	59*	0.4	4	30	0.7
O=C(NCCOc1ccc(F)cc1)c1ccccc1SCc1ccccc1	·	·	4	·	·
COc1ccccc1N1CCN(C(=O)c2ccc(C(C)(C)C)cc2)CC1	91*	0.1	0	75*	0.2
Cc1nc2ccc(NC(=O)N3CCCCC3)cc2s1	-3	1	10	14	0.9
C/C(CC(=O)NCC(C)C)=N\NC(=O)COc1cc(C)c(Br)cc1Br	·	·	18	·	·
c1ccc(-c2oc3ncnc(NCCCn4ccnc4)c3c2-c2ccccc2)cc1	99*	0	12	98*	0
COc1ccc(S(=O)(=O)Nc2ccc(F)cc2)cc1N(C)S(=O)(=O)c1ccc(Cl)cc1	67*	0.3	4	52*	0.5
Cc1cc(C)nc(N/N=C/C(Cl)=C/c2ccccc2)n1	-6	1.1	4	2	1
Cn1c(SCCCC(=O)c2ccccc2)nnc1-c1ccncc1	54*	0.5	7	68*	0.3
CCCN(CC1CC1)C(=S)Nc1ccc(Oc2ccccc2)cc1	·	·	5	·	·
CCS(=O)(=O)n1nc(-c2ccccc2)cc1N	7	0.9	2	67*	0.3
Cc1cccc(C(=O)O/N=C(\N)c2ccc(Br)cc2)c1	-45	1.4	11	2	1
CC(C)n1c(N2CCN(C(=O)Nc3ccccc3)CC2)nc2ccccc21	52*	0.5	5	36	0.6
CCOc1ccc(CCN2C(=O)C3C4C=CC(C4)C3C2=O)cc1OCC (centres undefined)	9	0.9	13	53*	0.5
CC(C)OC(=O)CSc1nc(N)c(C#N)c(-c2cccs2)c1C#N	3	1	1	23	0.8
CN1CCN(c2nc(N3CCN(c4ccccc4)CC3)ncc2F)CC1	19	0.8	16	62*	0.4
CCCCN1C(=O)Nc2ccccc2S1(=O)=O	·	·	20	·	·
COc1ccccc1CC(=O)Nc1ccc(O)cc1C(=O)O	2	1	10	-6	1.1
COc1ccc(NC2=CC(=O)CC(c3ccccc3)C2)c(OC)c1 (centres undefined)	-22	1.2	6	62*	0.4
COC(=O)c1ccc(CN(c2ccc(C)cc2)S(=O)(=O)c2ccc3c(c2)OCCO3)o1	74*	0.3	4	59*	0.4
CCOC(=O)c1[nH]c(CSc2nnc(-c3ccncc3)n2CCOC)c(C(=O)OCC)c1C	94*	0.1	13	65*	0.3
CCOc1ccccc1N(C(=O)c1snc(C(N)=O)c1N)C(C(=O)NCCC(C)C)c1ccco1 (centres undefined)	50*	0.5	4	40	0.6
